Only some compounds are listed: those with a hit (about 3.1% of all), similar ones and a draw of the others.
PLK1 PBD inh: qHTS for Inhibitors of PLK1-PDB (polo-like kinase 1 - polo-box domain): Primary Screen; Serine/threonine-protein kinase PLK1 (Homo sapiens), P53350; Plk1 PBD binding of FITC phosphopeptide, fluorescence polarization; Potency, µM, hits mostly inhibitors; hit rate 2.8% among 360,000; AID 720504, 2013; also: series mostly up to about 57 µM; nearly all actives have a fitted effect of over 65% in size
uPA generation: qHTS for Inhibitors of Cell Surface uPA Generation. cell surface uPA generation assay, qHTS. AID 540303, 2011. Potency, µM (doses to about 38.3 µM), hits mostly inhibitors. hit rate 0.31% among 330,000; active = well fitted inhibition curve with a large enough effect; inconclusive = small, poorly fitted or top-dose-only effect; inactive = no such curve, though single readings can be large or run the other way; tested in mouse RAW 264.7 cells; also: nearly all actives have a fitted effect of over 55% in size
PTAP TSG101 blk: qHTS Assay for Iinhibitors of HIV-1 Budding by Blocking the Interaction of PTAP/TSG101; Fluorescence polarization, FITC-PTAP peptide / Tsg101 binding; Potency, µM (highest dose often 115 µM), usual class: inhibitors; 340,000 tested, under 10 active; AID 493005, 2010; active = well fitted inhibition curve with a large enough effect in the main read-out, with a control signal flat, not every such curve was filed as active; inconclusive = small, poorly fitted or top-dose-only effect, or effect the other way, or a change in a side signal; inactive = no such curve, though single readings can be large or run the other way
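Tsg101 binding domain (10 uM final) was mixed with compound and a FITC-labeled PTAP peptide (50 nM final) in HEPES pH 7.5 buffer with NaCl, Tween 20, EDTA and TCEP; fluorescence polarization was read after 20 min at r.t.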
VDR inhibitor: Inhibitors of the vitamin D receptor (VDR): qHTS; Vitamin D3 receptor (Homo sapiens), P11473; VDR-SRC2-3 peptide fluorescence polarization, 2 h; Potency, µM, most hits filed as inhibitors; hit rate 0.93% among 400,000
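Signal is fluorescence polarization, reporting how far test compounds block the interaction of VDR with the SRC2-3 coregulator peptide after a 2 h room-temperature incubation.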
TSHR antag: Antagonists of the Thyroid Stimulating Hormone Receptor: HTS campaign | TSHR-expressing cells, TSH-stimulated cAMP HTRF, 2 h; active compounds read low | activity change, negative = inhibition, % at 11.5 µM | hit rate 0.2% among 330,000;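 active = activity change below a set negative limit, meaning inhibition stronger than a set level, cut at about -70% in these data; inconclusive = activity change between two set negative limits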
Target sequence (P16473 whole entry, looked up): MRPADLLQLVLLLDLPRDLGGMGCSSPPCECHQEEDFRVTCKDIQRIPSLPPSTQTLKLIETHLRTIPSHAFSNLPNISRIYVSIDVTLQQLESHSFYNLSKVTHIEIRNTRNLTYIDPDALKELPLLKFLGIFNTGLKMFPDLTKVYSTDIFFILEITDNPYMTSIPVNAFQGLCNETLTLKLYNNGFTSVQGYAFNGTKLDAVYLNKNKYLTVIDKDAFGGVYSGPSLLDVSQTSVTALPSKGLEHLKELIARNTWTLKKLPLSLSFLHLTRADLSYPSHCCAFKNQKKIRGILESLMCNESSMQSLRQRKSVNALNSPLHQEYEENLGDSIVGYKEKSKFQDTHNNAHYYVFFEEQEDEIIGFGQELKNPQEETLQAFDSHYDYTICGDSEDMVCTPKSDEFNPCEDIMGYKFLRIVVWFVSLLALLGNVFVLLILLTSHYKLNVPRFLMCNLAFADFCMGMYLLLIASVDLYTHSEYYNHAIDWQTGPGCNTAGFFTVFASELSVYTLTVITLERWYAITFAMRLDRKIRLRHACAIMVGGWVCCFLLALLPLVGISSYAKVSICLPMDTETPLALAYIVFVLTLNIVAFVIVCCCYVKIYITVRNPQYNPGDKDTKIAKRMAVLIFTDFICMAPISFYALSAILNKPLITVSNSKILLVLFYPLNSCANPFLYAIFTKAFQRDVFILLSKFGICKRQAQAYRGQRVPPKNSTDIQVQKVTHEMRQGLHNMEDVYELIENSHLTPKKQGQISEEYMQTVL
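Freshly harvested TSHR cells receive pin-tooled compound, then EC80 TSH at 4nM final. After 2 hours at 37 deg C, antibody in lysis buffer and cAMP-d2 are added; 30 minutes at ambient temperature precede the HTRF read.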
A number is an active result; 0 = inactive; ? = inconclusive; - = no result shown; ! = a repeat was not active. Unless noted, calls follow the shape of the dose curve; as a rule, active = well fitted curve in the direction sought with a large enough effect; inconclusive = small, poorly fitted or top-dose-only effect, or another doubt; inactive = no such curve, though single readings can be large; an effect the other way counts as inactive or inconclusive.

SMILES	PLK1 PBD inh	uPA generation	PTAP TSG101 blk	VDR inhibitor	TSHR antag
CCOc1ccc(CCNC(=O)CCc2cn(Cc3ccc(F)cc3)c3ccccc23)cc1	-	-	-	0	-
CCCNC(=O)C1(C)CCCN(C(=O)C2(c3ccc(Cl)cc3)CCCC2)C1 (centres undefined)	0	-	-	-	-
COc1ccc(Cl)cc1/C=C1/C(=O)ON=C1C	?	0	0	?	0
COc1ccc(C(=O)NCCn2cc(SCC(=O)NCc3ccco3)c3ccccc32)cc1	3µM	0	0	0	0
COc1ccccc1CNC(=O)c1cn(C)c(=O)c2cc(OC)c(OC)cc12	18.9µM	0	0	?	-
Cn1c(=O)oc2cc(S(=O)(=O)N3CCCC(C(=O)NCc4ccccc4Cl)C3)ccc21 (centres undefined)	-	-	-	0	-
Cc1nc2c3ccccc3n(CCN3CCCCC3)c2s1	-	-	-	-	0
COc1ccc(CN2CCCC(C(=O)N3CCCCC3)C2)c(OC)c1 (centres undefined)	30µM	0	0	?	0
CCC(=O)N1CCN(c2ccc(NC(=O)c3cc4ccccc4o3)cc2Cl)CC1	0	0	0	0	0
Cc1ccc(-c2cc(-c3ccc(C)o3)nc(N)c2C#N)cc1	13.4µM	0	0	?	0
COc1ccc(NC(=O)c2ccc(N3CCOCC3)nc2)cc1	0	0	0	0	0
Cc1ccc(/C(CSc2nccn2-c2ncc(C(F)(F)F)cc2Cl)=N\O)cc1	0	0	0	0	0
COC(=O)c1c(NC(=O)CCCOc2ccccc2C)sc2c1CCC2	-	-	-	0	-
CCC(C)NC(=O)CSc1c2c(nc3ccccc13)CCCC2 (centres undefined)	16.8µM	?	0	0	0
Cc1nc2c(-c3ccccc3)c(C)[nH]n2c(=O)c1Cc1ccc(Br)cc1	-	-	-	0	-
COc1ccc(Cc2nnc(NS(=O)(=O)c3ccc([N+](=O)[O-])cc3)s2)cc1	30µM	0	0	0	0
O=S(=O)(c1ccccc1)N1CCN(S(=O)(=O)c2ccccc2)CC1	-	-	-	0	-
Cc1nc2c(=O)[nH]c(=S)[nH]c2[nH]c1=O	21µM	0	0	0	-
CC(C)(C)c1ccc(/C=C2/SC(N3CCCC3)=NC2=O)cc1	0	0	0	0	0
Cc1ccc(-n2cc(C(=O)OCc3ccc(F)c(F)c3)c3ccccc3c2=O)cc1	-	-	-	0	-
CNC(=O)COc1ccc(Nc2nnc(-c3ccc(C)c(S(=O)(=O)NC(C)(C)C)c3)c3ccccc23)cc1	-	-	-	0	-
COc1cc(-c2noc(C)c2/C=C/c2cccc([N+](=O)[O-])c2)cc(OC)c1OC	0	0.11µM	0	0	0
S=c1[nH]nc(-c2ccncc2)n1/N=C/C(Cl)=C\c1ccccc1	6.7µM	?	0	0	0
COc1ccc(C(=O)n2nnc3ccccc32)cc1Br	1.5µM	0	0	0	0
Cc1ccc(-c2c(C(=O)N/N=C/c3c[nH]c4ccccc34)nnn2-c2nonc2N)cc1	0	0	0	0	0
SMILES	PLK1 PBD inh	uPA generation	PTAP TSG101 blk	VDR inhibitor	TSHR antag
CN(Cc1ccco1)c1nc(-c2cccnc2)nc2ccccc12	-	-	-	32µM	-
O=c1c2cc(C(F)(F)F)ccc2sn1-c1ccccc1	2.67µM	-	-	-	-
C=C[C@]1(C)C=C2CCC3[C@](C)(CCC[C@@]3(C)C(=O)O)C2CC1 (some centres undefined)	24µM	0	0	0	0
Cc1cc(C(=O)OCC(=O)Nc2c(F)cccc2F)c(C)n1-c1ccccc1	21µM	0	0	?	0
Cn1c(=O)c2[nH]c(=O)cnc2n(C)c1=S	30µM	0	0	0	0
COC/C=C/C1=CC2=CC(=O)C(C)(OC(=O)C3CCCC3)C(=O)C2=CO1 (centres undefined)	24µM	0	0	?	0
Cc1cccc(C2(c3cccc(C)c3)CC2C(=O)NCC2CCCO2)c1 (centres undefined)	26.7µM	0	0	?	0
Nc1nnc(SC2CC(=O)N(c3ccccc3)C2=O)s1 (centres undefined)	29.9µM	0	0	0	0
c1ccc(-n2ncc3c(N4CCCCC4)ncnc32)cc1	0	1.58µM	0	0	0
O=C1CCC(C(=O)OCc2cc(Cl)ccc2OC(F)F)N1 (centres undefined)	27µM	0	0	?	0
Nn1c(-c2ccccc2)cc(-c2ccccc2)cc1=O	0	0	0	0	0
O=C(Nc1cc(S(=O)(=O)N2CCOCC2)ccc1O)c1ccco1	29.9µM	0	0	0	0
CCOC(=O)c1c(N)sc(C(=O)OC)c1C	30µM	0	0	0	0
COCCn1c(SCc2cc(=O)n3ccsc3n2)nnc1-c1ccncc1	24µM	0	0	0	0
COc1ccc(C(=O)/C=C2/C(=O)Nc3ccccc32)cc1	0	?	0	?	0
COc1cccc(-c2nc3c(c(SCc4ccccc4)n2)Cc2c(CO)cnc(C)c2O3)c1	-	-	-	0	-
COC(=O)C1C(=O)C(C(=O)/C=C/c2ccco2)C(=O)CC1(C)C (centres undefined)	-	-	-	45µM	-
CNC(=S)N(Cc1ccc(OC)cc1)Cc1cc2ccc(C)cc2[nH]c1=O	24µM	0	0	0	0
O=C1N=C(N2CCCCC2)S/C1=C\c1ccc(Cl)cc1	0	0	0	0	0
CCc1ccc(NC(=O)Nn2cnnc2)cc1	0	0	0	0	0
COc1ccc(C2C=C(c3ccc(Cl)cc3)Nc3nc(-c4ccc(Cl)cc4)nn32)cc1 (centres undefined)	-	-	-	0	-
Cc1cccc(N2NC(=O)/C(=C/c3ccc(-c4ccc(Cl)c(C(=O)O)c4)o3)C2=O)c1	16.8µM	0	0	?	0
CCOC(=O)c1c(N)sn(-c2ccccc2C)c1=S	5.3µM	0	0	35µM	0
NC(=O)c1cc(Cl)ccc1OCC(=O)Nc1ccc2c(c1)OCO2	0	6.31µM	0	0	0
COc1cccc(N2CCN(C(=O)Cn3ncc4c3-c3ccccc3OC4)CC2)c1	-	-	-	0	-
SMILES	PLK1 PBD inh	uPA generation	PTAP TSG101 blk	VDR inhibitor	TSHR antag
COc1cccc(OC)c1C(=O)NCCc1ccccc1	0	0	0	0	-
COc1ccc(C)cc1NC(=O)c1nnn(Cc2cccc(Br)c2)c1N	-	-	-	0	-
CCC(=O)N1CCCC1(C)C(=O)Nc1ccc2scnc2c1 (centres undefined)	0	-	-	-	-
CC(OC(=O)c1cccs1)C(=O)NCc1cccs1 (centres undefined)	0	0	0	0	0
O=C(CC1CCCCC1)NCCOc1ccccc1	26.7µM	0	0	?	0
N#Cc1c(C(F)(F)F)cc(=O)n2c1[nH]c1ccccc12	21µM	0	0	0	0
CN(C)c1ccc(C(CNC(=O)Cc2ccc(Cl)cc2)N2CCOCC2)cc1 (centres undefined)	-	-	-	0	-
O=C(c1ccccc1)c1ccc2nc(Nc3cc(Cl)ccc3O)c3nncn3c2c1	-	-	-	0	-
CC1CCN(S(=O)(=O)c2cccc(-c3nnc(-c4cccnc4)o3)c2)CC1	15µM	0	0	?	0
CCCn1c(=O)c2ccccc2n2c(=S)[nH]nc12	0	0	0	0	0
COc1cc(/C=C2/C(=O)NN(c3ccc(F)cc3)C2=O)cc(Cl)c1O	30µM	0	0	?	0
